Out of some 39,000 compounds screened, about 3,300 (8.5%) were called active. For the sample, actives were picked, then their nearest neighbours and some compounds at random.
Test system: HepG2
Assay: cytotoxicity call (relative viability < 0.9)
Conditions: 10 µM

SMILES	cytotoxicity call
Cc1ccc(O)c(C(C)(C)C)c1	inactive
C[C@@H]1CN([C@H](C)CO)C(=O)c2cc(NC(=O)Nc3ccc(F)cc3)ccc2O[C@@H](C)CCCCO[C@H]1CN(C)S(=O)(=O)c1ccc(Cl)cc1	active
CC(C)(C)[S@](=O)N1Cc2cc(C(=O)NCc3ccc4c(c3)OCO4)nc(-c3cccc(-c4ccncc4)c3)c2[C@@H]1CCO	inactive
COc1ccc(NC(=O)N(C)C[C@H]2OCCCC[C@@H](C)Oc3ccc(NS(=O)(=O)c4cccs4)cc3C(=O)N([C@H](C)CO)C[C@H]2C)cc1	inactive
C[C@@H]1CCCCO[C@H](CN(C)Cc2ccc(Cl)c(Cl)c2)[C@@H](C)CN([C@H](C)CO)C(=O)c2cc(NS(=O)(=O)c3ccccc3)ccc2O1	inactive
C[C@@H]1CCCCO[C@@H](CN(C)Cc2ccc(C(=O)O)cc2)[C@H](C)CN([C@H](C)CO)C(=O)c2cc(NC(=O)CCC(F)(F)F)ccc2O1	active
C[C@@H]1CCCCO[C@H](CN(C)Cc2ccc(Cl)c(Cl)c2)[C@@H](C)CN([C@H](C)CO)C(=O)c2cc(NC(=O)Nc3ccc4c(c3)OCO4)ccc2O1	active
C[C@@H]1CN([C@@H](C)CO)C(=O)c2cc(NC(=O)Cc3ccccc3)ccc2O[C@@H](C)CCCCO[C@@H]1CN(C)C(=O)Nc1cccc2ccccc12	active
COc1ccc2c3c([nH]c2c1)[C@@H](CO)N(C[C@]13CN(C1)S(=O)(=O)c1cn(cn1)C)C(=O)Nc1ccc(cc1)F	inactive
C=c1cc(C)ccc1=C1NN=C(NC(=O)CC)O1	inactive
CN(C)CCOC(c1ccccc1)c1ccccc1.Cl	inactive
C[C@@H]1CCCCO[C@@H](CN(C)S(=O)(=O)c2ccc(Cl)cc2)[C@H](C)CN([C@@H](C)CO)C(=O)c2cc(NC(=O)NC3CCCCC3)ccc2O1	inactive
Nc1nnc(-c2ccc([N+](=O)[O-])o2)o1	inactive
COc1ccc(C#Cc2ccc3c(c2)[C@]2(C(=O)N3)[C@H](c3ccc(O)cc3)N3[C@H](c4ccccc4)[C@H](c4ccccc4)OC(=O)[C@H]3[C@@H]2C(=O)N2CCCCCCC2)cc1	inactive
C[C@@H]1CCCCO[C@@H](CN(C)S(=O)(=O)c2ccccc2)[C@@H](C)CN([C@@H](C)CO)C(=O)c2cc(NC(=O)Nc3cccc4ccccc34)ccc2O1	inactive
Cc1cccc(NC(=O)Nc2ccc3c(c2)C(=O)N(C)[C@H]2CC[C@H](CC(=O)NCc4ccccc4Cl)O[C@H]2CO3)c1	inactive
C[C@@H]1CN([C@H](C)CO)C(=O)Cc2cc(NC(=O)Cc3cn(C)c4ccccc34)ccc2O[C@@H]1CN(C)S(=O)(=O)c1cn(C)cn1	inactive
CO[C@@H]1CN(C)C(=O)c2cc(NS(=O)(=O)CC(F)(F)F)ccc2OC[C@@H](C)N(Cc2ccccn2)C[C@@H]1C	inactive
C[C@@H]1CCCCO[C@H](CN(C)Cc2ccc(C(F)(F)F)cc2)[C@@H](C)CN([C@@H](C)CO)C(=O)c2cc(NC(=O)Nc3ccc(C(F)(F)F)cc3)ccc2O1	inactive
CC(C)COC(=O)CNc1n[nH]c(=O)[nH]c1=O	inactive
C=CCC[C@@H](Cc1ccc(F)cc1)C(=O)OC[C@H](Cc1c[nH]c2ccccc12)NC(=O)[C@@H](CC=C)CC(=O)N[C@@H](CO)Cc1ccccc1	active

SMILES	cytotoxicity call
C1=C(c2ccccc2)CC(c2ccccc2)=NN=C1c1ccccc1	inactive
C[C@@H]1CN([C@H](C)CO)C(=O)c2cccc(NC(=O)c3nc4ccccc4s3)c2O[C@@H]1CN(C)Cc1ccc(Oc2ccccc2)cc1	inactive
C[C@@H]1CN([C@@H](C)CO)C(=O)c2cc(NC(=O)Nc3cccc4ccccc34)ccc2O[C@H]1CN(C)Cc1ccc(Cl)c(Cl)c1	inactive
C[C@H]1CN([C@@H](C)CO)C(=O)c2cc(NC(=O)Nc3ccc(C(F)(F)F)cc3)ccc2O[C@H]1CN(C)C(=O)NC1CCCCC1	inactive
CC1=CC(C)(C)N(C(=O)Nc2ccc(C)cc2)c2ccccc21	inactive
Cc1noc(C)c1S(=O)(=O)N(C)C[C@H]1Oc2ccc(NS(=O)(=O)c3cccs3)cc2CC(=O)N([C@@H](C)CO)C[C@H]1C	inactive
CC(C)NC(=O)N(C)C[C@H]1OCCCC[C@H](C)Oc2ccc(NC(=O)Nc3ccccc3)cc2C(=O)N([C@H](C)CO)C[C@@H]1C	inactive
Cc1ccc(S(=O)(=O)N(C)C[C@@H]2OCCCC[C@@H](C)Oc3ccc(NC(=O)CCC(F)(F)F)cc3C(=O)N([C@H](C)CO)C[C@H]2C)cc1	inactive
COc1cc(C[C@H]2CO[C@H](c3ccc(O)c(OC)c3)[C@@H]2CO[C@H]2O[C@@H](CO)[C@@H](O)[C@@H](O)[C@@H]2O)ccc1O	active
Cc1ccc(S(=O)(=O)N2C[C@H](O)COC[C@@H]3O[C@H](CC(=O)NCc4ccc5c(c4)OCO5)CC[C@H]32)cc1	active
C[C@H](CO)N1C[C@H](C)[C@H](CN(C)C(=O)Nc2ccc(C(F)(F)F)cc2)Oc2ccc(NC(=O)Nc3cccc4ccccc34)cc2CC1=O	inactive
C[C@@H]1CCCCO[C@@H](CN(C)Cc2ccc(Cl)c(Cl)c2)[C@@H](C)CN([C@@H](C)CO)C(=O)c2cc(NC(=O)Nc3ccccc3)ccc2O1	inactive
C[C@H](CO)N1C[C@H](C)[C@H](CN(C)Cc2ccc(-c3ccccc3)cc2)Oc2ccc(NC(=O)CCCCCC(=O)Nc3ccccc3N)cc2CC1=O	active
CO[C@@H]1[C@@H](O[C@@H]2O[C@H](C)[C@@H](O[C@H]3C[C@@](C)(O)[C@@H](OC(=O)CC(C)C)[C@H](C)O3)[C@H](N(C)C)[C@H]2O)[C@@H](CC=O)C[C@@H](C)[C@@H](O)/C=C\C=C/C[C@@H](C)OC(=O)C[C@H]1OC(C)=O	inactive
C[C@@H]1CN([C@H](C)CO)C(=O)c2cc(NS(=O)(=O)c3ccc(F)cc3)ccc2O[C@H]1CN(C)Cc1ccc(Cl)c(Cl)c1	inactive
CC(=N)NCCCC[C@@H](N)C(=O)O	inactive
Cc1ccc(S(=O)(=O)N(C)C[C@@H]2Oc3ccc(NC(=O)Nc4ccc(C(F)(F)F)cc4)cc3C(=O)N([C@@H](C)CO)C[C@H]2C)cc1	active
C[C@@H]1CN([C@H](C)CO)C(=O)c2cc(NS(=O)(=O)c3ccccc3)ccc2O[C@@H](C)CCCCO[C@@H]1CN(C)Cc1ccc(C(F)(F)F)cc1	inactive
NS(=O)(=O)c1ccc(CCn2ccn(CC(=O)NCCC3=CCCCC3)c(=O)c2=O)cc1	inactive
CNS(=O)(=O)c1ccc(C)cc1	inactive
C[C@@H]1CN([C@@H](C)CO)C(=O)c2cccc(NS(C)(=O)=O)c2O[C@@H]1CN(C)C(=O)Nc1ccc(F)cc1	inactive

SMILES	cytotoxicity call
C[C@@H]1CCCCO[C@@H](CN(C)S(=O)(=O)c2ccc(Cl)cc2)[C@@H](C)CN([C@H](C)CO)C(=O)c2cc(NC(=O)c3ccccc3)ccc2O1	inactive
COc1cccc(CN(C)C[C@@H]2OCc3ccccc3-c3c(n(C)c4ccccc34)C(=O)N([C@H](C)CO)C[C@@H]2C)c1	inactive
C[C@H](CO)N1C[C@H](C)[C@@H](CN(C)S(=O)(=O)c2ccc(C#N)cc2)OCc2cnnn2CCCC1=O	inactive
N#Cc1ccc(O)c(O)c1	active
C[C@@H]1CN([C@H](C)CO)C(=O)c2cc(NC(=O)C3CCCCC3)ccc2O[C@@H](C)CCCCO[C@H]1CN(C)Cc1ccncc1	inactive
C[C@H](CO)N1C[C@H](C)[C@H](CN(C)C(=O)c2ccccc2)OCCCC[C@H](C)Oc2ccc(NS(=O)(=O)c3cccs3)cc2C1=O	inactive
C[C@@H]1CN([C@H](C)CO)C(=O)Cc2cc(NC(=O)c3ccncc3)ccc2O[C@H]1CN(C)Cc1ccc(-c2ccccc2)cc1	inactive
O=C(C[C@H]1CC[C@@H](NC(=O)CN2CCOCC2)[C@H](CO)O1)NC1CCC1	inactive
C[C@H](CO)N1C[C@H](C)[C@@H](CN(C)Cc2ccncc2)OCCCC[C@H](C)Oc2ccc(NS(=O)(=O)c3ccc(Cl)cc3)cc2C1=O	inactive
C[N+](C)(CCOc1ccccc1)Cc1ccccc1.O=C(O)c1cc2ccccc2c(Br)c1O	inactive
CNC(=O)c1c(O)c2ccccc2[nH]c1=O	inactive
C[C@@H]1CN([C@H](C)CO)C(=O)c2cc(NS(=O)(=O)c3ccccc3)ccc2O[C@H]1CN(C)Cc1ccc(Oc2ccccc2)cc1	inactive
COc1ccc(S(=O)(=O)N(C)C[C@@H]2Oc3cc(-c4ccccc4OC)ccc3S(=O)(=O)N([C@@H](C)CO)C[C@H]2C)cc1	inactive
C=C(C)[C@]1(O)OC(=O)C=C1OC	inactive
C[C@H](CO)N1C[C@H](C)[C@@H](CN(C)Cc2ccc(Cl)c(Cl)c2)OCCCC[C@H](C)Oc2ccc(NS(=O)(=O)c3ccc(F)cc3)cc2C1=O	inactive
COc1ccc(Sc2ccc(N(C(=O)c3ccccc3Cl)C(=O)c3ccccc3Cl)cc2C#N)cc1	active
NC(=O)c1cn([C@@H]2O[C@H](CO)[C@@H](O)[C@H]2O)c2ncnc(N)c2c1=O	inactive
COc1ccc(-c2cc(=O)c3c(OC)c(OC)c(OC)c(OC)c3o2)cc1	inactive
CO[C@@H]1CN(C)C(=O)c2cc(NC(=O)C3CCOCC3)ccc2OC[C@H](C)N(Cc2cccnc2)C[C@H]1C	inactive
CN(C)CC(=O)N[C@@H]1CC[C@@H](CC(=O)O)O[C@H]1CO	inactive
